Screening data as filed in PubChem BioAssay.
HCV inhibitor: qHTS Assay for Inhibitors of Hepatitis C Virus (HCV); Huh7.5.1 HCVcc-Cre infection, luciferase reporter, 44 h; Potency, µM (series often up to 41.8 µM), for the others: at the top dose activity change, negative = inhibition, actives largely listed as inhibitors; actives 3.4% (n = 340,000)
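Infectious HCVcc-Cre (~0.5 moi) was added to cells just after compound, with cells seeded 4 h earlier at 1,000 per well. Luciferase activity after 44 h culture reported infection; substrate was incubated 15 min at room temperature before reading.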
RE007 growth inh: qHTS Assay for Inhibitors of the HIV-1 protein Vpr. S. pombe RE007 Vpr strain, BacTiter-Glo ATP luminescence, 24 h. Potency, µM (series often up to 92.2 µM), without a hit: at the top dose activity change, negative = less growth, usual class: inhibitors. actives 0.21% (n = 360,000). AID 651644, 2012; active = well fitted falling curve with a large enough effect; inconclusive = small, poorly fitted or top-dose-only effect; inactive = no such curve, though single readings can be large or run the other way; also: nearly all actives have a fitted effect of over 50% in size
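Fission yeast RE007 carrying one integrated HIV-1 vpr copy, seeded at OD 0.01 in PMG+AL medium with 23 nL pinned compound. Grown 24 h at 30 degrees; viability read by BacTiter-Glo luminescence after 5 min.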
FMDV inh: High Throughput Screening for Foot and Mouth Disease Virus Antivirals. actives 1.2% (n = 410,000). Potency, µM (doses to about 57.9 µM), inactives show at the highest dose activity change, negative = inhibition, usual class: inhibitors. FMDV antiviral cell-based qHTS; calls by dose curve; tested in HEK293T cells; also: read-out not given here; nearly all actives have a fitted effect of over 45% in size
Lassa entry inh: qHTS for Inhibitors of binding or entry into cells for Lassa Virus; Lassa virus pseudotype entry inhibition, cell reporter; Potency, µM (titrated, usually from 37.9 µM), inactives show at the top dose activity change, negative = inhibition, actives largely listed as inhibitors; actives 1.2% (n = 300,000); AID 540256, 2011; calls by dose curve; tested in HEK293 cells; also: nearly all actives have a fitted effect of over 50% in size
Marburg entry inh: qHTS for inhibitors of binding or entry into cells for Marburg Virus; Marburg virus pseudotyped entry inhibition, cell reporter; Potency, µM (series often up to 37.8 µM), without a hit: top-dose activity change, negative = inhibition, hits mostly inhibitors; actives 1.8% (n = 300,000); calls by dose curve; tested in HEK293 cells
Sm TGR inh: qHTS Assay for the Inhibitors of Schistosoma Mansoni Peroxiredoxins; Schistosoma mansoni thioredoxin glutathione reductase (TGR), Q962Y6; purified TGR, DTNB reduction, TNB absorbance 405 nm; Potency, µM (series often up to 114 µM), without a hit: at the top dose activity change, negative = inhibition, usual class: inhibitors; actives 3% (n = 360,000); also: nearly all actives have a fitted effect of over 60% in size
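Kinetic colorimetric format: TGR-catalysed, NADPH-driven DTNB reduction monitored via TNB absorbance. Enzyme dispensed at 20 nM; compound exposure 15 min at room temperature before reaction start.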
Numbers without * were called inactive; ? = inconclusive; nt = no result shown; [ ] = dose if it differs, or a comment. Sampled rows, rich in hits. Any-hit rate of the full collection: about 7.2%. Unless noted, calls follow the shape of the dose curve; as a rule, active = well fitted curve in the direction sought with a large enough effect; inconclusive = small, poorly fitted or top-dose-only effect, or another doubt; inactive = no such curve, though single readings can be large; an effect the other way counts as inactive or inconclusive. % is scaled to controls: 0 for no effect and ±100 for the full control effect; potency is read from the fitted curve at half-maximal effect.

SMILES	HCV inhibitor	RE007 growth inh	FMDV inh	Lassa entry inh	Marburg entry inh	Sm TGR inh
C/C(=N\Nc1cc(-c2ccccc2)nc(-c2ccccc2)n1)c1ccc(O)c(C)c1	3.55µM*	-3.5%	5.0%	11.0%	?	9.6%
COc1ccc([N+](=O)[O-])cc1N(CC(O)CN(CC(C)C)CC(C)C)S(=O)(=O)c1ccccc1 (configuration not stated)	-19.6%	-13.3%	2.7%	4.7%	11.6µM*	9.3%
O=C(CN1CCN(Cc2ccccc2F)C1=O)NCc1ccco1	10.8%	-2.4%	-1.1%	-1.4%	?	28.2µM*
COc1cc2c(cc1OC)C(C)N(C(=O)C1COc3ccccc3O1)CC2 (configuration not stated)	?	23.2%	25.1µM*	?	?	-0.6%
C=CCNc1nc(N2CCCC2)nc2ccccc12	15.8µM*	-11.2%	-16.0%	-5.6%	?	-4.9%
CNC(=O)Oc1cccc(-c2cn3cc(OC(=O)NC)ccc3n2)c1	-21.0%	?	0.0%	?	?	-19.1%
CCC(=NCc1ccco1)c1c(O)n(-c2ccc(C)cc2)c(=O)[nH]c1=O	7.4%	15.8%	-17.0%	0.58µM*	?	0.0%
CCn1c(SCC(=O)Nc2nccs2)nnc1-c1ccc(S(=O)(=O)N2CCCCC2)cc1	?	19.3%	25.1µM*	-1.7%	-24.1%	-30.2%
COc1cc(SC#N)ccc1N=Cc1c(C)[nH]n(-c2ccc(Cl)cc2)c1=O	12.0%	-20.6%	-4.4%	1.0%	?	3.3%
CCOc1ccc(N2C(=O)C3=C(C(c4ccc(Cl)cc4)=NCCN3)C2c2cccnc2)cc1 (configuration not stated)	?	15.9%	-2.6%	?	11.2µM*	23.3%
COc1ccccc1CCNC(=O)c1ccc(OC)c(OC2CCN(C(C)C)CC2)c1	-2.3%	-3.7%	-1.5%	16.9%	29.2%	2.2%
O=C(/C=C/c1ccco1)NC(=S)Nc1ccccc1N1CCCC1	-22.9%	1.0%	-0.9%	0.0%	?	nt
CC(=O)c1ccc(OCC(O)COc2ccc(C(C)=O)cc2)cc1	?	9.8%	nt	6.9%	0.5%	5.8%
Nc1ncnc(Sc2ccc(Cl)cc2)c1[N+](=O)[O-]	-11.9%	-19.6%	?	?	?	?
Cc1nn(CC(=O)N2c3ccccc3NC(=O)C2(C)C)c(C)c1[N+](=O)[O-]	8.5%	35.8%	-29.1%	nt	nt	-12.5%
O=C(COC(=O)c1cc([N+](=O)[O-])ccc1N1CCOCC1)Nc1ccc(Cl)cc1	?	-9.2%	?	-20.1%	-12.2%	3.7%
Cc1nc2cc(N3CCCCC3)c(NC(=O)c3ccncc3)cc2c(=O)n1Cc1ccccc1	-15.4%	0.8%	32.3%	-3.9%	22.3%	0.0%
CC(NC(=O)c1cc(F)ccc1F)c1nnc2n1CCN(Cc1ccco1)CC2 (configuration not stated)	nt	nt	-2.0%	nt	nt	nt
Oc1ccc(N=Nc2ccc3c(c2)OCCO3)c2ncccc12	?	10.3%	3.98µM*	nt	nt	-11.7%
CC(=O)/C(N=Nc1ccc2c(c1)OCCO2)=C(\C)O	-24.0%	0.9%	1.26µM*	?	?	4.0%
O=C(NCCc1ccccc1Cl)c1sc2ncccc2c1-n1cccc1	nt	nt	-11.8%	4.0%[46.1 µM]	nt	-1.7%
CCCCCn1c(CCNC(=O)c2cccc(C)c2)nc2ccccc21	nt	nt	-18.2%	-11.6%[46.1 µM]	?	6.2%
Cc1ncc2c(c1CNS(=O)(=O)N(C)C)CCN(C(=O)/C=C/c1cccc(F)c1)C2	nt	nt	0.5%	nt	nt	nt
O=S(=O)(NCC(c1cccs1)S(=O)(=O)c1ccccc1)c1ccc(F)c(C(F)(F)F)c1 (configuration not stated)	nt	nt	64.1%	10.6%[46.1 µM]	nt	?
Cc1ccc(CCNC(=O)C(CC(C)C)NS(=O)(=O)c2ccc3c(c2)oc(=O)n3C)cc1 (configuration not stated)	nt	nt	-5.1%	?	-1.7%[46.1 µM]	1.5%
SMILES	HCV inhibitor	RE007 growth inh	FMDV inh	Lassa entry inh	Marburg entry inh	Sm TGR inh
CC(C)c1c(C(=O)NCc2cccnc2)cnn1-c1nccc(-c2ccccc2F)n1	nt	nt	-27.8%	nt	nt	nt
O=c1[nH]c(=O)n(CCC2=CCCCC2)c(O)c1C=NCCN1CCNCC1	-3.4%	1.3%	-1.7%	16.6%	8.2%	10µM*
CCOc1ccc(NC(=S)N(CCc2c(C)[nH]c3ccc(C)cc23)Cc2ccco2)cc1	11.2µM*	-13.1%	-19.9%	?	?	-15.3%
CCOC(=O)Nc1ccc(N2CCOCC2)c(S(=O)(=O)Nc2ccc(Cl)cc2)c1	?	4.9%	35.4%	?	10µM*	nt
Cc1nc(N/N=C/c2ccccn2)sc1C	?	15.8µM*	-29.9%	1.78µM*	1.3µM*	-8.0%
Cc1ccccc1[C@]1(C)ON(c2ccccc2C(F)(F)F)C1=O	-7.1%	nt	nt	nt	nt	0.3%
Clc1ccc(CCNc2nc3cc(Cl)c(Cl)cc3n3cnnc23)cc1	nt	nt	-9.7%	2.1%[46.1 µM]	2.1%[46.1 µM]	0.2%
CCOC(=O)c1cccc(NC(=O)CC2C(=O)N(c3ccc(Cl)cc3)C(=O)N2C2CCCC2)c1 (configuration not stated)	nt	nt	-22.9%	-23.6%[46.1 µM]	nt	-6.5%
COc1cccc(C(=O)Nc2cccc(C(=O)OCc3cc(=O)n4c5c(sc4n3)CCCC5)c2)c1	nt	nt	1.1%	18.9%[46.1 µM]	nt	8.3%
Cc1ccc(-n2nnnc2Sc2ccc(S(=O)(=O)NCCN(C)C)cc2[N+](=O)[O-])cc1	10µM*	nt	12.6µM*	?	9.2µM*	25.1µM*
S=C1NC2=C(CCC/C2=C\c2ccccc2)C(c2ccccc2)N1 (configuration not stated)	?	-13.6%	?	-2.0%	?	-34.7%
COc1ccc(C2=NOC(C(=O)Nc3ccc4c(c3)OCCO4)C2)cc1OC (configuration not stated)	-1.4%	13.1%	-14.9%	28.8%[46.1 µM]	13.3%[46.1 µM]	31.6µM*
CC(C)(C)CN1CCNC(=O)C1CC(=O)NCc1cccc(-n2cccn2)c1 (configuration not stated)	-4.3%	32.3%	-1.1%	-8.6%[46.1 µM]	-4.6%[46.1 µM]	1.3%
O=C1NC(=O)C(=Cc2ccccc2Oc2ccc(F)cc2)C(=O)N1	-15.9%	0.9%	-1.9%	nt	2.2%[46.1 µM]	70.8µM*
O=C(c1cc(C2CC2)nn1-c1ccccc1)N1CCN(Cc2ccc(Cl)cc2)CC1	7.08µM*	2.0%	?	nt	nt	-30.8%
CCNC(=O)c1ccc2nc(CCc3ccccc3)oc2c1	nt	nt	0.0%	36.0%[46.1 µM]	nt	1.9%
CCC(=NCc1ccco1)c1c(O)n(-c2ccccc2)c(=O)[nH]c1=O	-5.6%	3.4%	-20.3%	?	12.9%	0.0%
CCS(=O)(=O)c1ncc(Cl)c(C(=O)Nc2ccc(C)cc2)n1	?	-1.0%	14.1µM*	?	7.94µM*	6.31µM*
CC1(C)Cc2nc3sc4c(OCc5ccccc5)ncnc4c3cc2CO1	6.3%	-1.3%	?	0.1%	14.6%	-17.7%
Cc1cc2c(NC(=O)Nc3ccccc3)cccc2nn1	?	3.2%	0.4%	-0.8%[46.1 µM]	1.5%[46.1 µM]	?
CCC(C)(C)n1nnnc1C(c1cccc(C#N)c1)N1CCN(c2cc(C)ccc2C)CC1 (configuration not stated)	6.1%	-10.8%	-21.5%	?	2.91µM*	8.4%
